Bioassay records (PubChem)
HCV inhibitor: HCV inhibition | Huh7.5.1 HCVcc-Cre infection, luciferase reporter, 44 h | Potency, µM (doses to about 41.8 µM), inactives show at the top dose activity change, negative = inhibition, actives largely listed as inhibitors | actives 3.4% (n = 340,000)
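1,000 cells/well; 4 h culture; + compound; + HCVcc-Cre (~0.5 moi); 44 h; luciferase substrate, RT 15 min; read 15 sec.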
AmpC inh no detg: blocks E. coli AmpC beta-lactamase in detergent-free assay; AmpC nitrocefin hydrolysis, absorbance 480 nm, 0.0001% Triton; Potency, µM (top dose mostly 57.1 µM), for the others: at the top dose activity change, negative = inhibition, actives largely listed as inhibitors; actives 0.52% (n = 330,000);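 further: plate controls were no compound for no effect and no enzyme for full effect; nearly all actives have a fitted effect of over 20% in size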
Target sequence (P00811 whole entry, looked up): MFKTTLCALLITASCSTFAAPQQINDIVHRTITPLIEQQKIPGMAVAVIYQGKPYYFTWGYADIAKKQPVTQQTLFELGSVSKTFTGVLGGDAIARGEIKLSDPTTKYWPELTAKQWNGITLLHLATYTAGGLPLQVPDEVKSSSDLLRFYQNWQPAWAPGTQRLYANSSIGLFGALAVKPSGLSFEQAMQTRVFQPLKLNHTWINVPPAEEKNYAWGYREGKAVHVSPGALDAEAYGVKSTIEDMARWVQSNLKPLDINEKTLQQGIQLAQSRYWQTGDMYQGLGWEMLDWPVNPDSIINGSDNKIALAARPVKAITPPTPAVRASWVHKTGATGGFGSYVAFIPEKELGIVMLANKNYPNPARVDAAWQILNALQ
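20 mM phosphate pH 7.0 + 0.01% (detergent screen) or 0.0001% Triton X-100; 5.3 nM AmpC reagent; cpd preinc 15 min RT; nitrocefin (800 uM stock) to start; A480 q20 s × 4 min; Activity was normalised to no-enzyme and no-compound control wells.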
AmpC inh detg: inhibitors of E. coli AmpC beta-lactamase with detergent; Potency, µM (highest dose often 114 µM), for inactives: at the top dose activity change, negative = inhibition, most hits filed as inhibitors; AmpC hydrolysis of nitrocefin, absorbance 480 nm, 0.01% Triton; P00811; actives 0.041% (n = 370,000);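 further: 0% = no-compound wells and -100% = no-enzyme wells; nearly all actives have a fitted effect of over 25% in size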
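20 mM phosphate pH 7.0 + 0.01% (detergent screen) or 0.0001% Triton X-100; 5.3 nM AmpC reagent; cpd preinc 15 min RT; nitrocefin (800 uM stock) to start; A480 q20 s × 4 min; Activity was normalised to no-enzyme and no-compound control wells.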
Pf growth 96h: P. falciparum growth inhibition at 96 hour, primary screen for plastid delayed-death inhibitors | Potency, µM (top dose mostly 28.7 µM), for the others: top-dose activity change, negative = inhibition, hits mostly inhibitors | actives 6.9% (n = 320,000) | P. falciparum luciferase reporter growth, 96 h
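Two parasite generations (96 h, 37 C, 5% CO2) of compound exposure in infected erythrocytes (0.05% parasitemia, 2% hematocrit). Luciferase-reporter P. falciparum; decreased luminescence indicates inhibited growth, aimed at apicoplast-acting delayed death.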
Pf growth 48h: P. falciparum growth inhibition at 48 hours (one generation) | Potency, µM (titrated, usually from 28.7 µM), for the others: top-dose activity change, negative = inhibition, hits mostly inhibitors | actives 5.9% (n = 310,000) | P. falciparum luciferase growth in erythrocytes, 48 h
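Luciferase-expressing parasites in RBCs, 2% Hct / 0.1% parasitemia final; RPMI 1640 + 0.5% Albumax; 37 C, 5% CO2, one generation; luminescence read-out, lower signal = inhibition.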
AMA1 RON2 block: AMA1-RON2 (P. falciparum) interaction inhibition | AlphaScreen AMA1-biotinylated RON2 peptide binding | Potency, µM (series often up to 58.2 µM), without a hit: at the highest dose activity change, negative = inhibition, actives largely listed as inhibitors | actives 0.2% (n = 360,000) | AID 720542;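 further: 0% = vehicle wells and -100% = peptide control; nearly all actives have a fitted effect of over 45% in size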
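AMA1 (3D7) with his tag at 25 nM final met compounds first, then biotinylated RON2 peptide at 25 nM; detection used donor plus acceptor beads, 10 µg/mL apiece, read by AlphaScreen after 30 min at room temperature.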
Starred values were filed as active, the others as inactive; ? = inconclusive; . = no result shown; [ ] = dose if it differs, or a comment. Sampled rows, rich in hits. Any-hit rate of the full collection: about 11%. The call rests on the fitted dose curve; in most records, active means well fitted curve in the direction sought with a large enough effect; inconclusive means small, poorly fitted or top-dose-only effect, or another doubt; inactive means no such curve, though single readings can be large; an effect the other way counts as inactive or inconclusive. Unless noted, on the % scale 0 is the no-effect control and ±100 the full control effect; potency means the concentration at half of the fitted maximal effect.

SMILES | HCV inhibitor | AmpC inh no detg | AmpC inh detg | Pf growth 96h | Pf growth 48h | AMA1 RON2 block
O=C(Nc1nc(-c2cccs2)cs1)c1ccc(Cl)cc1 | ? | 28µM* | 6% | . | -3% | -4%
CC12CC3CC(C)(C1)CC(Nc1nc(N4CCOCC4)nc4ccccc14)(C3)C2 | 1% | -15% | 9% | 1.3µM* | 1.7µM* | 17%
CC(C)CCN1CCN(Cc2coc3ccccc3c2=O)CC1CCO (centres undefined) | 20% | -11% | -5% | 4.1µM* | 3% | 0%
COc1ccc(CCN(C(=O)c2ccco2)C(C(=O)NC2CCCC2)c2ccncc2)cc1OC (centres undefined) | 17% | 110% | 10% | 27% | -25% | -1%
Cc1cccc(CC(=O)N2CC(=O)Nc3ccc(C)cc3C2c2ccc(F)cc2)c1 (centres undefined) | . | . | 1% | . | . | .
CCOc1ccccc1CN1CCc2nc(N3CCN(c4ccccc4F)CC3)ncc2C1 | . | . | -4% | . | . | .
CCn1cc(CNC(=O)c2cc(-c3ccc(C)cc3)nc3ccc(Br)cc23)c(C)n1 | . | . | -6% | . | . | .
CCCn1c(NC(=O)c2ccc(Br)cc2)nc2ccccc21 | 20% | -16% | -14% | 2.9µM* | . | 83%
COC(=O)[C@@]12CCCCN1[C@H](c1ccc(-c3ccc(C(C)=O)cc3)cc1)[C@H]1C(=O)N(C)C(=O)[C@H]12 | 7% | -15% | -13% | -8% | ? | -5%
COc1ccc(OC)c(Nc2c3c(nc4ccccc24)CCC3)c1 | ? | 13% | 4% | ? | ? | -11%
CCOc1ccc(CNC(=O)C2CCN(S(=O)(=O)c3ccc4c(ccn4C)c3)CC2)cc1 | . | . | -1% | . | . | .
CCn1c(=O)cc(OCC(=O)Nc2ccccc2Cl)c2ccccc21 | . | . | 1% | . | . | .
COc1ccccc1NC(=O)c1ccc2c(O)c(S(=O)(=O)c3ccccc3)c(=O)[nH]c2c1 | 3% | -23% | -9% | 12µM* | 26% | 7%
CCCCOc1ccccc1C1C(C(=O)OC)=C(C)N(C)C(C)=C1C(=O)OC | -24% | 55% | 0% | 24% | 13µM* | -19%
Cc1nn(-c2ccccc2)c(Cl)c1/C=N/Nc1nc2ccccc2[nH]1 | -6% | -19% | -1% | 0.74µM* | 0.74µM* | 23%
CCC(=O)NC(c1cc(Cl)c2ccccc2c1O)C1CC1 (centres undefined) | . | 1% | 1% | ? | -12% | .
O=S(=O)(c1ccc2oc(=S)[nH]c2c1)N1CCCCC1 | -3% | -8% | 6% | 0% | -6% | 25%
Nc1cc(-c2ccccc2)nn1S(=O)(=O)c1ccc(F)cc1 | 10µM* | -33% | ? | 10µM* | . | -4%
CCCCOc1ccc(Br)cc1/C(C)=N/NC1=NCCN1 | 3.2µM* | 41% | 3% | -10% | 4.7µM* | -12%
CN(C)c1ccc(C=C2C=C(c3ccccc3)OC2=O)cc1 | . | . | . | . | . | 8.9µM*
CCOc1ccc(Nc2nc3cc(S(=O)(=O)N(CC)CC)ccc3o2)cc1 | 10µM* | -7% | -2% | . | 10µM* | 5%
COc1cc(-c2nc3cc(C)ccn3c2NC2CCCCC2)ccc1-c1ccc(C(C)=O)cc1 | ? | -3% | -9% | 10µM* | 5.2µM* | -9%
COc1ccc(Cl)cc1NC(=O)CN(C)CC(=O)Nc1c(C)n(C)n(-c2ccccc2)c1=O | 3.5µM* | 16% | -9% | 0% | -17% | 92%
CCCCCCCCCCCCCCCCCCOCC(O)CO (centres undefined) | . | . | . | ? | -17% | .
O=C(Cc1ccc(Cl)cc1)Nc1ccc(CN2CCCCC2)cc1 | ? | -40% | -1% | 12µM* | ? | -13%
SMILES | HCV inhibitor | AmpC inh no detg | AmpC inh detg | Pf growth 96h | Pf growth 48h | AMA1 RON2 block
CC1CCC(C(C)C)C(OC(=O)Cn2c(-c3ccc(Cl)cc3)[n+](C)c3ccccc32)C1 (centres undefined) | ? | 117% | 6% | ? | ? | 1%
CCN1/C(=C\c2ccc3cc(C)ccc3[n+]2CC)Sc2cc(C)c(C)cc21 | 2.8µM* | -9% | -1% | 31% | 5.2µM* | -30%
COc1ccc(-c2cn[nH]c2-c2ccc(OCc3ccccc3F)cc2O)cc1OC | 11µM* | -44% | -5% | ? | ? | 64%
N/C(=N\OC(=O)c1cc([N+](=O)[O-])ccc1Cl)c1ccccn1 | 11µM* | -9% | 1% | -23% | 45% | 18%
CC(C)(C)c1ccc(C(=O)Nc2ccc(-c3nc4cc(Cl)ccc4o3)cc2)cc1 | . | . | 14% | . | . | .
CC(=O)Nc1ccc(C(=O)Nc2ccc3c(c2)OCCO3)cc1 | -2% | -13% | -15% | ? | . | 2%
CC(CNC(=O)Cn1c(-c2cccs2)cc2ccccc21)c1ccccc1 (centres undefined) | . | . | 17% | . | . | .
Oc1c(C(c2ccc(Cl)cc2)N2CCCC2)cc(Cl)c2cccnc12 (centres undefined) | ? | -36% | -13% | 1.9µM* | 3.3µM* | -59%
N#Cc1nc(-c2ccc(COc3ccc(Cl)cc3)o2)oc1N1CCC(C(N)=O)CC1 | . | . | 20% | . | . | .
COc1cc(CNc2ccccc2Oc2cc(=O)n(C)c(=O)n2C)cc(OC)c1OC | 9% | 117% | 0% | ? | ? | 12%
CN(C)c1ccc(N=Nc2ccccc2C(=O)OCC(=O)N(C)c2ccccc2)cc1 | ? | 8% | -12% | ? | 13µM* | 14µM*
CN(CC(=O)Nc1ccc(Cl)c(C(F)(F)F)c1)C(=O)C1CCN(C(=O)c2ccc(Cl)cc2)CC1 | 11µM* | . | . | . | . | -4%
CCN1CCN(Cc2ccc(C)cc2C)CC1 | -3% | -3% | ? | ? | 16% | 6%
OC(CNCCc1ccc(C(F)(F)F)cc1)COc1cccc2ccccc12 (centres undefined) | ? | 108% | -7% | 6.6µM* | 7.4µM* | 5%
CC(C)(C)C(=O)NC1(C(F)(F)F)NC(=O)N(c2ccc(F)cc2)C1=O (centres undefined) | 11% | -11% | 0% | 12µM* | -12% | -2%
Cc1c(CNC2CCCCCC2)c(C(=O)O)c(C)n1Cc1cccc(Cl)c1 | . | . | -10% | . | . | .
CC(C)CCn1c(CN2CCN(Cc3ccccc3)CC2)nc2c1c(=O)n(C)c(=O)n2C | -28% | 174% | ? | ? | 4.7µM* | 0%
